# Measurements published in the supplement of paper PMC9135407.
# Several values for one entry are separate records, joined by “and”; a condition that tells them apart may be missing. Equal entries are not always repeated. Structures can show the parent of a compound that is named as a salt. Hit rate of the full screen: of about 5,800 compounds, about 620 (11%) showed activity. Shown is part of a subset that was picked to be rich in actives. A number with no mark means an inactive call.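 Rule for the calls: active = score above a cut-off or among the top three wells of a plate; in these data no inactive exceeds 0.85.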
# Test system: primary human hepatic stellate cells (donor 1)
# Assay: scaled lipid accumulation score (0 = DMSO-like, 1 = nortriptyline-like); higher = stronger HSC inactivation (lipid re-accumulation), active = hit call of the paper
# Settings: 48 h
# [1] = library stock concentration: 3.33 mM
# [2] = library stock concentration: 10 mM
# [3] = library stock concentration: 1 mM
# [4] = library stock concentration: 80 uM
# [5] = library stock concentration: 400 uM
# [6] = library stock concentration: 2 mM
structure (smiles),measurement,setting,value
CN1CCc2nc(C(=O)N[C@@H]3C[C@@H](C(=O)N(C)C)CC[C@@H]3NC(=O)C(=O)Nc3ccc(Cl)cn3)sc2C1 [Edoxaban],scaled lipid accumulation score,[1],≤ -0.009
same,scaled lipid accumulation score,[2],0.008
CC(=O)N[C@@H](Cc1c[nH]c2ccccc12)C(=O)O [Acetyltryptophan],scaled lipid accumulation score,[2],≤ 0
COc1cc(C(O)C(=O)O)ccc1O (stereo unspecified),scaled lipid accumulation score,[2],≤ -0.036
c1nc(CC2CCNCC2)c[nH]1 [Immepip dihydrobromide],scaled lipid accumulation score,[2],0.011
CC/C=C/C[C@H](O)/C=C/[C@H]1[C@H](O)CC(=O)[C@@H]1C/C=C\CCCC(=O)O [17-trans Prostaglandin E3],scaled lipid accumulation score,[3],≤ 0
Cc1cnc(-c2cnc(NCCNc3ccc(C#N)cn3)nc2-c2ccc(Cl)cc2Cl)[nH]1,scaled lipid accumulation score,[4],0.041
same,scaled lipid accumulation score,[5],0.005
same,scaled lipid accumulation score,[6],0.182
same,scaled lipid accumulation score,[1],0.229
same,scaled lipid accumulation score,[2],0.814
Cc1c[nH]c(-c2cnc(NCCNc3ccc(C#N)cn3)nc2-c2ccc(Cl)cc2Cl)n1.Cl,scaled lipid accumulation score,[2],1.08 (active)
CCCCC[C@H](O)/C=C/[C@H]1C(=O)C[C@H](O)[C@@H]1C/C=C\CCCC(=O)NC(CO)CO [Prostaglandin D2 serinol amide],scaled lipid accumulation score,[3],≤ 0
"CCCCC/C=C\C/C=C\C/C=C\CC1OC1CCCC(=O)O (stereo unspecified) [5,6-Epoxyeicosatrienoic acid]",scaled lipid accumulation score,library stock concentration: 100 uM,≤ -0.021
CCC(C)n1ncn(-c2ccc(N3CCN(c4ccc(OCC5COC(Cn6cncn6)(c6ccc(Cl)cc6Cl)O5)cc4)CC3)cc2)c1=O (stereo unspecified) [Itraconazole],scaled lipid accumulation score,library stock concentration: 2.8 mM,≤ 0
same,scaled lipid accumulation score,[1],0.492
same,scaled lipid accumulation score,[2],0.522
CC[C@@H]([C@H](C)O)n1ncn(-c2ccc(N3CCN(c4ccc(OC[C@@H]5CO[C@@](Cn6cncn6)(c6ccc(F)cc6F)C5)cc4)CC3)cc2)c1=O [Posaconazole] [listing 1 of 2 here],scaled lipid accumulation score,[1],0.134
CC[C@@H]([C@H](C)O)n1ncn(-c2ccc(N3CCN(c4ccc(OC[C@@H]5CO[C@@](Cn6cncn6)(c6ccc(F)cc6F)C5)cc4)CC3)cc2)c1=O [Posaconazole] [listing 2 of 2 here],scaled lipid accumulation score,[2],0.869 (active)
CN(C)Cc1c(C(=O)NCCOc2ccc(C(=O)NO)cc2)oc2ccccc12,scaled lipid accumulation score,[1],0.855 (active)
same,scaled lipid accumulation score,[2],1.01 (active)
Cc1cc(C)c(N(Cc2ccccc2)S(=O)(=O)c2ccc(OCCNC(=O)c3cc4ccccc4o3)cc2)c(C(=O)NO)c1,scaled lipid accumulation score,[2],≤ -0.001
COc1ccc(C(=O)NCc2ccc(OCCN(C)C)cc2)cc1OC,scaled lipid accumulation score,[2],0.061 and 0.313
CC(/C=C1\SC(=S)N(CC(=O)O)C1=O)=C\c1ccccc1 [Epalrestat],scaled lipid accumulation score,[1],≤ 0
same,scaled lipid accumulation score,[2],≤ 0
O=C(O)CCCC=CCC1C2CCC(O2)C1CNNC(=O)Nc1ccccc1 (stereo unspecified),scaled lipid accumulation score,[3],≤ 0 and ≤ -0.021
O=C(O)[C@]1(O)C[C@@H](O)[C@@H](O)[C@H](O)C1 [Quinic acid],scaled lipid accumulation score,,≤ 0
Cc1c(C(=O)c2ccccc2)c(N)c(-c2ccccc2)n1Cc1ccc(Cl)cc1,scaled lipid accumulation score,[3],≤ 0
CCCCCCCCCCCCCCCCCCOC[C@H](COP(=O)([O-])OCC[N+](C)(C)C)OC(C)=O,scaled lipid accumulation score,[3],≤ 0 and ≤ -0.021
CC(=O)Nc1nc(C)c(-c2ccc(Cl)c(S(=O)(=O)NCCO)c2)s1,scaled lipid accumulation score,[4],≤ -0.016
same,scaled lipid accumulation score,[5],≤ -0.016
same,scaled lipid accumulation score,[6],≤ -0.016
same,scaled lipid accumulation score,[1],≤ 0
same,scaled lipid accumulation score,[2],≤ 0 and ≤ -0.016
O=c1oc2c(O)c(O)cc3c(=O)oc4c(O)c(O)cc1c4c23 [Ellagic acid],scaled lipid accumulation score,[4],≤ 0
same,scaled lipid accumulation score,[5],≤ 0
same,scaled lipid accumulation score,[6],≤ 0
same,scaled lipid accumulation score,[2],≤ 0
CN(C)c1ccc(-c2nc3c(N4CCN(CC(=O)Nc5nccs5)CC4)c(Cl)cnc3[nH]2)cc1,scaled lipid accumulation score,[1],0.858 (active)
same,scaled lipid accumulation score,[2],0.949 (active)
O=C(c1cccc(Cl)c1F)N1CCN(Cc2cccc(Nc3nccs3)n2)CC1,scaled lipid accumulation score,[1],≤ 0
same,scaled lipid accumulation score,[2],0.453
"CCCCC/C=C/C=C1/C(=O)C=C[C@@H]1C/C=C\CCCC(=O)O [15-deoxy-.DELTA.12,14-Prostaglandin J2]",scaled lipid accumulation score,[3],≤ 0
CSc1ccc(C(=O)c2[nH]c(=O)[nH]c2C)cc1 [Enoximone],scaled lipid accumulation score,[2],0.125
Cc1cc(NC2CCCCC2)nc(-n2nc(C)cc2C)n1,scaled lipid accumulation score,[2],≤ -0.03
COc1ccc2[nH]c([S+]([O-])Cc3ncc(C)c(OC)c3C)nc2n1 (stereo unspecified) [Tenatoprazole],scaled lipid accumulation score,library stock concentration: 5.8 mM,0.081
COc1c(C)cnc(Cn2cnc3c(Cl)nc(N)nc32)c1C [listing 1 of 2 here],scaled lipid accumulation score,[2],0.768
COc1c(C)cnc(Cn2cnc3c(Cl)nc(N)nc32)c1C [listing 2 of 2 here],scaled lipid accumulation score,[1],0.885 (active)
N#CC(=Cc1cc(Cl)cc(Cl)c1)c1cccnc1,scaled lipid accumulation score,library stock concentration: 18.2 mM,0.033
CN(C[C@@H]1COCCO1)S(=O)(=O)Nc1ccc2ccc3ncc(-c4cnn(C)c4)cc3c(=O)c2c1,scaled lipid accumulation score,[1],≤ 0
same,scaled lipid accumulation score,[2],≤ 0
O.O.O.O.O.O.O.O.O.O.O.O.O.O.O.O.O=S(=O)([O][Al])OC[C@H]1O[C@@](COS(=O)(=O)[O][Al])(O[C@H]2O[C@H](COS(=O)(=O)[O][Al])[C@@H](OS(=O)(=O)[O][Al])[C@H](OS(=O)(=O)[O][Al])[C@H]2OS(=O)(=O)[O][Al])[C@@H](OS(=O)(=O)[O][Al])[C@@H]1OS(=O)(=O)[O][Al] [Sucralfate sodium (10% w/v in dmso)],scaled lipid accumulation score,library stock concentration: 900 uM,≤ 0
COc1ccc2[nH]c(I)c(CCNC(C)=O)c2c1 [2-Iodomelatonin],scaled lipid accumulation score,[2],0.011
CN(C)CCCn1cc(C2=C(c3c[nH]c4ccccc34)C(=O)NC2=O)c2ccccc21 [listing 1 of 2 here],scaled lipid accumulation score,[1],0.071
same,scaled lipid accumulation score,[2],0.777
same,scaled lipid accumulation score,library stock concentration: 12.1 mM,0.519
COc1ccc2c(c1)c(C1=C(c3c[nH]c4ccccc34)C(=O)NC1=O)cn2CCCN(C)C,scaled lipid accumulation score,[3],0.018
same,scaled lipid accumulation score,[1],0.054 and ≤ 0
same,scaled lipid accumulation score,[2],0.706
CN(C)CCCn1cc(C2=C(c3c[nH]c4ccccc34)C(=O)NC2=O)c2ccccc21 [listing 2 of 2 here],scaled lipid accumulation score,[2],1.04 (active)
CN(C)CCCn1cc(C2=C(c3c[nH]c4ccccc34)C(=O)NC2=O)c2ccccc21 [Bisindolylmaleimide I],scaled lipid accumulation score,[1],0.663
